Counter-ions that a name gives are not always drawn. ± gives the standard deviation of the averaged measurements.
Tests used:
Experiment in all cases: growth (OD600 after 10 h); higher = more growth (less inhibition)
[1] = test system: E. coli TESEC Alr+ wild-type control; conditions: compound 0.1 mM; raw OD600 reference: median of DMSO wells 0.241, cell-free background 0.041
Experimental: (§1)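 TESEC Mtb Alr E. coli, or the Alr+ wild-type control, in 384-well plates with Prestwick library compounds at 0.1 mM and 1% DMSO, across arabinose induction levels of 1E3 to 1E7 nM. Growth is read as OD600 after 10 h at 37 °C in triplicate biological replicates.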

E. coli TESEC Mtb Alr [2] = conditions: compound 0.1 mM
Experimental: as §1

E. coli TESEC Mtb Asd = conditions: compound 0.1 mM
Experimental: (§2)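 TESEC E. coli strains in which the native enzyme is deleted and replaced by arabinose-inducible Mtb Asd, DapB, CysH or TrpD, each grown in its selective medium. Strains were screened against the Prestwick library at 0.1 mM and 1% DMSO in 384-well format at low and high arabinose induction. Growth is read as OD600 after 10 h in triplicate.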

E. coli TESEC Mtb DapB = conditions: compound 0.1 mM
Experimental: as §2

[3] = test system: E. coli TESEC Alr+ wild-type control; conditions: compound 0.1 mM; raw OD600 reference: median of DMSO wells 0.49, cell-free background 0.052
Experimental: (§3)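 TESEC Mtb Alr E. coli (ΔaraC ΔtolC ΔentC Δalr ΔdadX, arabinose-inducible Mtb Alr) or the Alr+ wild-type control strain, grown in defined M9-fructose medium without D-alanine in 96-well plates with Prestwick library compounds at 0.1 mM and 1% DMSO. Low Alr induction is 0.1 µM arabinose and high induction is 10 mM arabinose.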

E. coli TESEC Mtb Alr [4] = conditions: compound 0.1 mM; remark: listed apart in the source
Experimental: as §3

[5] = arabinose 1000 nM, raw OD600 reference: median of DMSO wells 0.294, cell-free background 0.041
[6] = arabinose 10000 nM, raw OD600 reference: median of DMSO wells 0.264, cell-free background 0.041
[7] = arabinose 100000 nM, raw OD600 reference: median of DMSO wells 0.201, cell-free background 0.041
[8] = arabinose 1000000 nM, raw OD600 reference: median of DMSO wells 0.193, cell-free background 0.041
[9] = arabinose 10000000 nM, raw OD600 reference: median of DMSO wells 0.146, cell-free background 0.041
[10] = arabinose induction (level): High, raw OD600 reference: median of DMSO wells 0.331, cell-free background 0.041
[11] = arabinose induction (level): Low, raw OD600 reference: median of DMSO wells 0.417, cell-free background 0.041
[12] = arabinose induction (level): High, raw OD600 reference: median of DMSO wells […], cell-free background 0.041
[13] = arabinose induction (level): Low, raw OD600 reference: median of DMSO wells 0.227, cell-free background 0.041
[14] = arabinose 100 nM, raw OD600 reference: median of DMSO wells 0.413, cell-free background 0.052
[15] = arabinose 10000000 nM, raw OD600 reference: median of DMSO wells […], cell-free background 0.052

| Structure (SMILES) | growth [1] | growth (E. coli TESEC Mtb Alr [2]; [5]) | growth (E. coli TESEC Mtb Alr [2]; [6]) | growth (E. coli TESEC Mtb Alr [2]; [7]) | growth (E. coli TESEC Mtb Alr [2]; [8]) | growth (E. coli TESEC Mtb Alr [2]; [9]) | growth (E. coli TESEC Mtb Asd; [10]) | growth (E. coli TESEC Mtb Asd; [11]) | growth (E. coli TESEC Mtb DapB; [12]) | growth (E. coli TESEC Mtb DapB; [13]) | growth [3] | growth (E. coli TESEC Mtb Alr [4]; [14]) | growth (E. coli TESEC Mtb Alr [4]; [15]) |
| --- | --- | --- | --- | --- | --- | --- | --- | --- | --- | --- | --- | --- | --- |
| C=C(NC(=O)C(=C)NC(=O)c1csc(C2=N[C@@H]3c4csc(n4)[C@H]4NC(=O)c5csc(n5)[C@H]([C@](C)(O)[C@@H](C)O)NC(=O)[C@H]5CSC(=N5)/C(=C/C)NC(=O)[C@H]([C@@H](C)O)NC(=O)c5csc(n5)[C@]3(CC2)NC(=O)[C@H](C)NC(=O)C(=C)NC(=O)[C@H](C)NC(=O)[C@H]([C@@H](C)CC)N[C@@H]2C=Cc3c([C@H](C)O)cc(nc3[C@H]2O)C(=O)O[C@@H]4C)n1)C(N)=O [Thiostrepton] | 0.297 ± 0.021 | 0.327 ± 0.004 | 0.298 ± 0.013 | 0.397 ± 0.0046 | 0.185 ± 0.0083 | 0.229 ± 0.02 | 0.295 ± 0.053 | 0.299 ± 0.091 | 0.164 ± 0.047 | 0.194 ± 0.058 | 0.603 ± 0.094 | 0.415 ± 0.019 | 0.316 ± 0.032 |
| COc1ccc(/C=C/C(=O)Nc2ccccc2C(=O)O)cc1OC [Tranilast] | 0.171 ± 0.0022 | 0.245 ± 0.0071 | 0.27 ± 0.0085 | 0.134 ± 0.011 | 0.104 ± 0.002 | 0.126 ± 0.0016 | 0.218 ± 0.032 | 0.279 ± 0.082 | 0.204 ± 0.035 | 0.178 ± 0.011 | 0.452 ± 0.0089 | 0.308 ± 0.12 | 0.15 ± 0.012 |
| C[C@@H]1C[C@H]2[C@@H]3C[C@H](F)C4=CC(=O)C=C[C@]4(C)[C@@]3(F)[C@@H](O)C[C@]2(C)[C@@]1(O)C(=O)COC(=O)C(C)(C)C [Flumethasone pivalate] | 0.207 ± 0.028 | 0.271 ± 0.028 | 0.267 ± 0.017 | 0.209 ± 0.016 | 0.182 ± 0.022 | 0.145 ± 0.012 | 0.256 ± 0.022 | 0.319 ± 0.066 | 0.2 ± 0.0088 | 0.239 ± 0.023 | 0.521 ± 0.057 | 0.43 ± 0.025 | 0.373 ± 0.025 |
| CC(=O)N1CCN(c2ccc(OCC3COC(Cn4ccnc4)(c4ccc(Cl)cc4Cl)O3)cc2)CC1 (stereo unspecified) [Ketoconazole] | 0.05323 ± 0.00038 | 0.0525 ± 0.0042 | 0.04237 ± 0.00035 | 0.0541 ± 0.0007 | 0.04317 ± 0.0004 | 0.05383 ± 5.8e-05 | 0.0601 ± 0.0054 | 0.0507 ± 0.0015 | 0.0759 ± 0.0062 | 0.0712 ± 0.0069 | 0.0814 ± 0.011 | 0.32 ± 0.041 | 0.0608 ± 0.0022 |
| O=C1O[C@H]([C@@H](O)CO)C(O)=C1O [Ascorbic acid] | 0.255 ± 0.0052 | 0.303 ± 0.0086 | 0.249 ± 0.007 | 0.22 ± 0.043 | 0.186 ± 0.0041 | 0.157 ± 0.0037 | 0.374 ± 0.076 | 0.445 ± 0.06 | 0.187 ± 0.0051 | 0.209 ± 0.0043 | 0.483 ± 0.056 | 0.387 ± 0.024 | 0.35 ± 0.028 |
| COc1ccc(CN(CCN(C)C)c2ccccn2)cc1 [Pyrilamine maleate] | 0.2136 ± 0.002 | 0.269 ± 0.018 | 0.263 ± 0.0074 | 0.179 ± 0.008 | 0.154 ± 0.0054 | 0.135 ± 0.0052 | 0.206 ± 0.052 | 0.426 ± 0.034 | 0.188 ± 0.017 | 0.211 ± 0.029 | 0.528 ± 0.077 | 0.3958 ± 0.0033 | 0.321 ± 0.015 |
| CC(=O)Nc1c(I)c(NC(C)=O)c(I)c(C(=O)O)c1I [Diatrizoic acid dihydrate] | 0.234 ± 0.0051 | 0.285 ± 0.0023 | 0.255 ± 0.0056 | 0.191 ± 0.017 | 0.213 ± 0.0043 | 0.131 ± 0.01 | 0.297 ± 0.043 | 0.326 ± 0.053 | 0.197 ± 0.013 | 0.235 ± 0.023 | 0.537 ± 0.08 | 0.424 ± 0.011 | 0.348 ± 0.0074 |
